Common to all, as to assay: NCI-60 one-dose screen, 48 h (100 = growth as untreated, 0 = no growth, -100 = all killed)
Conditions in all cases: 10 µM unless noted

The subject of assay [1] is SK-MEL-2 melanoma.
In assay [2] the test system is EKVX NSCLC.
The subject of assay [3] is SN12C renal.
For assay [4], the system named is UO-31 renal.
In assay [5] the test system is ACHN renal.
The subject of assay [6] is CAKI-1 renal.
In assay [7] the test system is A498 renal.
Assay [8] relates to MOLT-4 leukemia.
The subject of assay [9] is SR leukemia.
Assay [10] concerns RPMI-8226 leukemia.
For assay [11], the system named is OVCAR-8 ovarian.
Assay [12] has as its system OVCAR-5 ovarian.
Assay [13] has as its system OVCAR-4 ovarian.
The test system of assay [14] is SK-OV-3 ovarian.
In assay [15] the test system is IGROV1 ovarian.
The subject of assay [16] is OVCAR-3 ovarian.
Assay [17] concerns HS 578T breast.
Assay [18] concerns NCI/ADR-RES ovarian.
For assay [19], the system named is CCRF-CEM leukemia.

The panel holds about 83,000 compounds, 20% with a hit somewhere; the sample as a whole holds those more often.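 Percent growth is the endpoint: 0 to 100 indicates growth inhibition (40 means 60% inhibition), 0 means no net growth, and negative values indicate cell death.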 Unmarked numbers belong to inactive results. Active and inactive are the calls of the source. Rule for the calls: active = growth percent below 10; inactive = the rest.

The values below come from PubChem BioAssay (NCI).

For the molecule `N/C(=N\c1nc2ccccc2s1)NC(=O)Nc1cccc(Cl)c1`, the growth in assay [1] was 28.9%; in assay [2] it was 49.7%; in assay [3] it was 40.9%; in assay [4] it was 46.8%; in assay [5] it was 44.7%; in assay [6] it was 23.9%. Moreover, the growth is 10.7% in assay [7]; 31.1% in assay [8]; 14.8% in assay [9]; 41.6% in assay [10]; 47.7% in assay [11]; 67.5% in assay [12]. Moreover, the growth was 62.3% in assay [13]; 41.9% in [14]; 35.5% in [15]; 15.8% in assay [16]; 17.5% in [17]; 11.8% in assay [18].

Turning to `C#Cc1cccc(NC(=O)c2ccc(NC(=O)CCl)cc2)c1`, the growth was 31.3% [8.25 µM] in assay [1]; 104% [8.25 µM] in assay [2]; -78.4% [8.25 µM] (active) in [3]; -99.2% [8.25 µM] (active) in [4]; -98.2% [8.25 µM] (active) in assay [5]; 9.54% [8.25 µM] (active) in assay [6]. The growth in assay [7] was 65% [8.25 µM]; in assay [19] it was 12.1% [8.25 µM]; in [8] it was 14% [8.25 µM]; in assay [10], 2.29% [8.25 µM] (active); in assay [11] it was -13.8% [8.25 µM] (active); in [12], 40% [8.25 µM]. In addition, the growth is 17.1% [8.25 µM] in assay [13]; 77.3% [8.25 µM] in assay [14]; -55.5% [8.25 µM] (active) in [15]; -85.8% [8.25 µM] (active) in assay [16]; 38.2% [8.25 µM] in [17]; 11.1% [8.25 µM] in [18].

Consider `O=C(N/N=C/C=C/c1ccc([N+](=O)[O-])o1)c1cc2ccccc2cc1O`, for which the growth in assay [1] was -44.6% (active); in assay [2] it was -15.9% (active); in [3] it was -10.7% (active); in assay [4], -71.9% (active); in [5], -3% (active); in assay [6] it was 12.7%. The growth is -82.4% (active) in assay [7]; 5.15% (active) in assay [19]; 4.89% (active) in assay [8]; -11.2% (active) in assay [10]; 0.564% (active) in assay [11]; -1.58% (active) in assay [12]. Further, the growth in [13] was -100% (active); in [14], -13.5% (active); in assay [15], -62.6% (active); in assay [16], -54.8% (active); in [17], -4.48% (active); in assay [18], 0.815% (active).

Consider `O=C(Nc1cccc(Oc2nnc(Cl)c3ccccc23)c1)Nc1ccc(Cl)c(C(F)(F)F)c1`, for which the growth in [1] was -72.1% (active); in assay [2], -6.74% (active); in assay [3], -71.9% (active); in assay [4] it was -28.4% (active); in [5], -8.47% (active); in assay [6], 11.7%. Further, the growth in assay [7] is -82.7% (active); in assay [19], -5.44% (active); in assay [9], -23.8% (active); in assay [10], -15.9% (active); in [11], -16.8% (active); in assay [12], -7.38% (active). Also, the growth is 2% (active) in assay [13]; -44.1% (active) in [14]; -16.8% (active) in [15]; -41.9% (active) in assay [16]; -17.2% (active) in [17]; -28.2% (active) in assay [18].

For the molecule `CS(=O)(=O)c1ccc(Nc2nc(N[C@H]3CCCC[C@H]3N)nc3cc[nH]c(=O)c23)cc1`, the growth in [1] is -40% (active); in [2] it was 13.5%; in [3], 3.77% (active); in assay [4], 108%; in [5], 95.2%; in assay [6], 90.7%. The growth in [7] is 51.8%; in [19], 3.99% (active); in assay [8], 3.74% (active); in assay [10], 62.9%; in assay [11] it was 13.6%; in assay [12], -6.49% (active). Also, the growth in assay [13] was -3.9% (active); in [14], 32.8%; in assay [15] it was 1.3% (active); in [16] it was -45.2% (active); in assay [17], 22.2%; in [18], 102%.

For the molecule `N=C1C(c2nc(-c3ccc(Br)cc3)cs2)=C(O)CN1CC1CCCO1` (centres undefined), the growth in assay [1] was 89.8%; in [2], 98.7%; in assay [3], 111%; in assay [4], 20.8%; in [5], 88%; in assay [6], 90.4%. The growth in assay [7] was 96.4%; in assay [8], 70.3%; in assay [9], 38.9%; in assay [10], 48.5%; in [11], 52.7%; in [12], 89.2%. In addition, the growth was 75% in assay [13]; 113% in assay [14]; 46.2% in assay [15]; 105% in assay [16]; 89% in assay [17]; 76.3% in assay [18].

As to `COC1=C(OC)C(=O)C(OC)=C(OC)C1=O`, the growth is 118% in assay [1]; 102% in assay [2]; 94.9% in [3]; 81.2% in assay [4]; 118% in [5]; 98.9% in assay [6]. For the same molecule, the growth in assay [7] was 77.2%; in assay [8], -24.5% (active); in assay [9], 94.4%; in [10], 102%; in assay [11] it was 93.4%; in [12], 108%. Further, the growth is 42.1% in assay [13]; 110% in assay [14]; 101% in assay [15]; 99.3% in [16]; 97% in assay [17]; 98% in assay [18].

Turning to `O=c1ssc(Cl)c1-c1ccccc1`, the growth is 155% in assay [1]; 94.9% in assay [2]; 93.9% in assay [3]; 74.6% in assay [4]; 104% in assay [5]; 90.5% in assay [6]. Moreover, the growth was 108% in assay [7]; 98.1% in assay [19]; 124% in assay [9]; 111% in assay [10]; 89.4% in assay [11]; 88.7% in assay [12]. Moreover, the growth in assay [13] is 98.4%; in assay [14], 118%; in [15] it was 83.7%; in assay [16], 126%; in [17], 104%; in assay [18] it was 95.9%.
